# Key:
# Test in all cases: DAPPL (digital affinity profiling via proximity ligation, sequencing); 10 mM Tris-HCl pH 7.5, 50 mM NaCl, 1 mM DTT, 4% glycerol, room temperature, 30 min; GST-TFs on glutathione beads, 16-mer random dsDNA library, 0.1% formaldehyde crosslink after washing; high values mean tight binding
# Settings in all cases: protein: recombinant; tags: N-terminal GST; dsDNA, one strand shown
# [1] = target: T1, FLI1 (Homo sapiens, UniProt Q01543 1-452)
# T1 sequence: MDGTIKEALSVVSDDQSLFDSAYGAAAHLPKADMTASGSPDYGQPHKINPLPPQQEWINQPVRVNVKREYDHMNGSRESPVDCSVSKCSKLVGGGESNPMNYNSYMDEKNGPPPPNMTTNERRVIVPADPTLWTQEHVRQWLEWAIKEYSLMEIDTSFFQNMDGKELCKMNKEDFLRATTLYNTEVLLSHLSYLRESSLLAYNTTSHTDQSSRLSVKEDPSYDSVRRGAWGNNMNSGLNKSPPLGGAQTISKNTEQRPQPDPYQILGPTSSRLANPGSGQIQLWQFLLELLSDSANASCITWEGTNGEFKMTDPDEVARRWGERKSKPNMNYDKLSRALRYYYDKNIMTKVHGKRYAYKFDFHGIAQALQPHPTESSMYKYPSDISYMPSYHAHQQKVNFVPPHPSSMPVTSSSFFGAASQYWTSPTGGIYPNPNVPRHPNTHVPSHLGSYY
# Method in brief: (§1)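 Each value of binding signal is a hexamer's read frequency for a factor divided by the same hexamer's frequency in the tag-only sample. Barcoded, bead-captured GST fusions of human transcription factors made in yeast were pooled with that sample and incubated with 200 nmole of a random double-stranded 16-mer DNA library in Tris/NaCl/DTT/glycerol buffer at room temperature for 30 min. Washing, 0.1% formaldehyde crosslinking, proximity ligation, PCR and Illumina NextSeq500 sequencing followed.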
# [2] = target: T2, ELK1 (Homo sapiens, UniProt P19419 1-428)
# T2 sequence: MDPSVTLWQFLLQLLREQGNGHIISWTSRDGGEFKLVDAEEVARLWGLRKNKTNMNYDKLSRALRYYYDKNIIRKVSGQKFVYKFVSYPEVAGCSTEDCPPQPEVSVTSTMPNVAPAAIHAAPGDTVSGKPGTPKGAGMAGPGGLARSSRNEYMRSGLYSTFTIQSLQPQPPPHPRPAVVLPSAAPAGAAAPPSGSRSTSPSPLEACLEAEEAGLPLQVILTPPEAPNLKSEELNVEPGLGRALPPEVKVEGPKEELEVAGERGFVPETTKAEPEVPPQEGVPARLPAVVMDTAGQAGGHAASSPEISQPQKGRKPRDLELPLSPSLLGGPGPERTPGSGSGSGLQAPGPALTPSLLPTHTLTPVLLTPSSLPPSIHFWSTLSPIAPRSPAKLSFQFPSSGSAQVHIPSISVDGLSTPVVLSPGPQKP
# Method in brief: as §1
# [3] = target: T3, GABPA (Homo sapiens, UniProt Q06546 1-454)
# T3 sequence: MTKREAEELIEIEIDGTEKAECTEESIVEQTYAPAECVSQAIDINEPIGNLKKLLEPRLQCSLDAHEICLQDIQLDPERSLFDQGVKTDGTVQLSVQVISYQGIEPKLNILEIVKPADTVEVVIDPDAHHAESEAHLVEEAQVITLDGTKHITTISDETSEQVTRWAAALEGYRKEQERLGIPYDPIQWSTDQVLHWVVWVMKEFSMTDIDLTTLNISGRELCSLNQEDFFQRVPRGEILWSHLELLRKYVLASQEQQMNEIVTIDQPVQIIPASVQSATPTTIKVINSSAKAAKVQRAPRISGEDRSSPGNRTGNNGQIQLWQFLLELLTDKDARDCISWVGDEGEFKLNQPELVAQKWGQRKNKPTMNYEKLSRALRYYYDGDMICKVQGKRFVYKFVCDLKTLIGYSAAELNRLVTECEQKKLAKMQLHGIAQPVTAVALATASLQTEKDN
# Method in brief: as §1
# [4] = target: T4, ERG (Homo sapiens, UniProt P11308 1-479)
# T4 sequence: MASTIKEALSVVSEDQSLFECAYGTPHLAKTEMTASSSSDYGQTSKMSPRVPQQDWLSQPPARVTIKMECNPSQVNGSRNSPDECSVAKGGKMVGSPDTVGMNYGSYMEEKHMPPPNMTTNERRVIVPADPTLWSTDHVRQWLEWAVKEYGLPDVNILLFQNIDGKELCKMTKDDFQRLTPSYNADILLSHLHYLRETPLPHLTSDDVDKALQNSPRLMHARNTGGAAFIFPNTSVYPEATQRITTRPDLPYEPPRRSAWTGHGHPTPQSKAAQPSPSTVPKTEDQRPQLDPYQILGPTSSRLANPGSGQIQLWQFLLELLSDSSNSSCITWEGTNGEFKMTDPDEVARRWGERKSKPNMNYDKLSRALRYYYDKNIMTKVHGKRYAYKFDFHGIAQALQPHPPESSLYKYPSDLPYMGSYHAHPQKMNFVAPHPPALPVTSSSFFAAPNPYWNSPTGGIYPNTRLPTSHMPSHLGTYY
# Method in brief: as §1
# [5] = target: ELF1 (Homo sapiens, UniProt P32519 1-619)
# Method in brief: as §1
# [6] = target: T5, EHF (Homo sapiens, UniProt Q9NZC4 1-300)
# T5 sequence: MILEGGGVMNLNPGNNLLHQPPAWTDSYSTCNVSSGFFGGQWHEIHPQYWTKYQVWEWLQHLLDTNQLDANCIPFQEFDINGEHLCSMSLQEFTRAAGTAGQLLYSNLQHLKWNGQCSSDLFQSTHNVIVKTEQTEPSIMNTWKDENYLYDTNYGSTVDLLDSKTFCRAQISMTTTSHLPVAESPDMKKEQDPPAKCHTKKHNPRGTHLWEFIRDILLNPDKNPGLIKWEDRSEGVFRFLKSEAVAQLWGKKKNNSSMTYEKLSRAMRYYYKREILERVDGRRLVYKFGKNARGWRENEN
# Method in brief: as §1
# [7] = target: SPI1 (Homo sapiens, UniProt P17947 1-270)
# Method in brief: as §1
# [8] = target: SPIB (Homo sapiens, UniProt Q01892 1-262)
# Method in brief: as §1
# [9] = target: T6, ELK3 (Homo sapiens, UniProt P41970 1-407)
# T6 sequence: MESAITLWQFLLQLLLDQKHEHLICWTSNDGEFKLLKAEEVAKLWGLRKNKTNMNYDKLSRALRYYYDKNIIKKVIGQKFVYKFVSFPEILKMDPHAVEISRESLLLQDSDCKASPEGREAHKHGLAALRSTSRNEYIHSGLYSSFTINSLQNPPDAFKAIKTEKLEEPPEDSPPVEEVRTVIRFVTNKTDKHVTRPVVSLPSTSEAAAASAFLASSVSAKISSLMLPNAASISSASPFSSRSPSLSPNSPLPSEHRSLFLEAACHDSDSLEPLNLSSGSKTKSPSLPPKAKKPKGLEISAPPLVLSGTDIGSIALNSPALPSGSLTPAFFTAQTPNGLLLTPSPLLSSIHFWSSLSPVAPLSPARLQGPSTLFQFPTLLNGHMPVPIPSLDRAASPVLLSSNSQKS
# Method in brief: as §1
# Sequence of SPIB (Q01892 whole entry): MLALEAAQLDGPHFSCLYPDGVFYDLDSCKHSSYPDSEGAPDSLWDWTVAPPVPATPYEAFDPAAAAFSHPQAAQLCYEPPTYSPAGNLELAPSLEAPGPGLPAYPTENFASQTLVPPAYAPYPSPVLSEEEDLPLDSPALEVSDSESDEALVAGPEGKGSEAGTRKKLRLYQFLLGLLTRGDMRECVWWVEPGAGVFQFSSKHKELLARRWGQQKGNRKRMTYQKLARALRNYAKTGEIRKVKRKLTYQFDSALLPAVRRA
# Sequence of ELF1 (P32519 whole entry): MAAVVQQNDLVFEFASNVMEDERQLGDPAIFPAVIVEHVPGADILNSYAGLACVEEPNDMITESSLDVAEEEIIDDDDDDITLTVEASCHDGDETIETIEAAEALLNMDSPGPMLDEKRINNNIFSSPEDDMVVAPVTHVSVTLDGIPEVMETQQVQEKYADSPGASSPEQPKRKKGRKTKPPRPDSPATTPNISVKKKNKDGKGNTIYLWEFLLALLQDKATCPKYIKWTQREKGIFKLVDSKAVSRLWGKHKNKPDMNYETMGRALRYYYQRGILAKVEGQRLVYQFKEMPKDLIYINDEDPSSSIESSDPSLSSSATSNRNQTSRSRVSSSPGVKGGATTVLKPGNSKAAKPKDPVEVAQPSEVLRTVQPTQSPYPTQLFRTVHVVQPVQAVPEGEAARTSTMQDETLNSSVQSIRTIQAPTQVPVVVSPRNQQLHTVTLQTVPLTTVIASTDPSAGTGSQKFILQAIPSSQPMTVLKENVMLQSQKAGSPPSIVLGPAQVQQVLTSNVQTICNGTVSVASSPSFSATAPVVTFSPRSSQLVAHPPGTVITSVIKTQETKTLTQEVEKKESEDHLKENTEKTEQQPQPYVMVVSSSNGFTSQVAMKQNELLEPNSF
Sequence,binding signal [1],binding signal [2],binding signal [3],binding signal [4],binding signal [5],binding signal [6],binding signal [7],binding signal [8],binding signal [9]
CTCACT,"1.61 fold enrichment (6-mer frequency, TF over GST control)","1.76 fold enrichment (6-mer frequency, TF over GST control)","1.59 fold enrichment (6-mer frequency, TF over GST control)","1.57 fold enrichment (6-mer frequency, TF over GST control)","1.49 fold enrichment (6-mer frequency, TF over GST control)","1.56 fold enrichment (6-mer frequency, TF over GST control)","1.68 fold enrichment (6-mer frequency, TF over GST control)","1.66 fold enrichment (6-mer frequency, TF over GST control)","1.5 fold enrichment (6-mer frequency, TF over GST control)"
TGGTAT,"1.41 fold enrichment (6-mer frequency, TF over GST control)","1.45 fold enrichment (6-mer frequency, TF over GST control)","1.29 fold enrichment (6-mer frequency, TF over GST control)","1.31 fold enrichment (6-mer frequency, TF over GST control)","1.39 fold enrichment (6-mer frequency, TF over GST control)","1.32 fold enrichment (6-mer frequency, TF over GST control)","1.39 fold enrichment (6-mer frequency, TF over GST control)","1.37 fold enrichment (6-mer frequency, TF over GST control)","1.24 fold enrichment (6-mer frequency, TF over GST control)"
GTCCCT,"1.15 fold enrichment (6-mer frequency, TF over GST control)","1.29 fold enrichment (6-mer frequency, TF over GST control)","1.2 fold enrichment (6-mer frequency, TF over GST control)","1.24 fold enrichment (6-mer frequency, TF over GST control)","1.28 fold enrichment (6-mer frequency, TF over GST control)","1.27 fold enrichment (6-mer frequency, TF over GST control)","1.38 fold enrichment (6-mer frequency, TF over GST control)","1.18 fold enrichment (6-mer frequency, TF over GST control)","1.16 fold enrichment (6-mer frequency, TF over GST control)"
AATTTT,"1.24 fold enrichment (6-mer frequency, TF over GST control)","1.26 fold enrichment (6-mer frequency, TF over GST control)","1.27 fold enrichment (6-mer frequency, TF over GST control)","1.21 fold enrichment (6-mer frequency, TF over GST control)","1.22 fold enrichment (6-mer frequency, TF over GST control)","1.3 fold enrichment (6-mer frequency, TF over GST control)","1.3 fold enrichment (6-mer frequency, TF over GST control)","1.26 fold enrichment (6-mer frequency, TF over GST control)","1.19 fold enrichment (6-mer frequency, TF over GST control)"
CTGCCA,"1.18 fold enrichment (6-mer frequency, TF over GST control)","1.17 fold enrichment (6-mer frequency, TF over GST control)","1.24 fold enrichment (6-mer frequency, TF over GST control)","1.23 fold enrichment (6-mer frequency, TF over GST control)","1.23 fold enrichment (6-mer frequency, TF over GST control)","1.18 fold enrichment (6-mer frequency, TF over GST control)","1.24 fold enrichment (6-mer frequency, TF over GST control)","1.28 fold enrichment (6-mer frequency, TF over GST control)","1.08 fold enrichment (6-mer frequency, TF over GST control)"
ATATTG,"1.25 fold enrichment (6-mer frequency, TF over GST control)","1.31 fold enrichment (6-mer frequency, TF over GST control)","1.32 fold enrichment (6-mer frequency, TF over GST control)","1.25 fold enrichment (6-mer frequency, TF over GST control)","1.31 fold enrichment (6-mer frequency, TF over GST control)","1.3 fold enrichment (6-mer frequency, TF over GST control)","1.28 fold enrichment (6-mer frequency, TF over GST control)","1.28 fold enrichment (6-mer frequency, TF over GST control)","1.29 fold enrichment (6-mer frequency, TF over GST control)"
GTCCTC,"1.15 fold enrichment (6-mer frequency, TF over GST control)","1.22 fold enrichment (6-mer frequency, TF over GST control)","1.17 fold enrichment (6-mer frequency, TF over GST control)","1.21 fold enrichment (6-mer frequency, TF over GST control)","1.18 fold enrichment (6-mer frequency, TF over GST control)","1.28 fold enrichment (6-mer frequency, TF over GST control)","1.25 fold enrichment (6-mer frequency, TF over GST control)","1.21 fold enrichment (6-mer frequency, TF over GST control)","1.22 fold enrichment (6-mer frequency, TF over GST control)"
GATTTC,"1.77 fold enrichment (6-mer frequency, TF over GST control)","1.78 fold enrichment (6-mer frequency, TF over GST control)","1.55 fold enrichment (6-mer frequency, TF over GST control)","2.15 fold enrichment (6-mer frequency, TF over GST control)","1.62 fold enrichment (6-mer frequency, TF over GST control)","1.71 fold enrichment (6-mer frequency, TF over GST control)","1.67 fold enrichment (6-mer frequency, TF over GST control)","1.72 fold enrichment (6-mer frequency, TF over GST control)","1.73 fold enrichment (6-mer frequency, TF over GST control)"

# — article PMC7862700, “An all-to-all approach to the identification of sequence-specific readers for epigenetic DNA modifications on cytosine”
